In PubChem BioAssay (Tox21):
Results filed as inconclusive are left out. Calls of active or inactive are those of the source. Unless noted, calls follow the shape of the full dose curve.

What was measured:
[1] = qHTS assay to identify small molecule antagonists of the sonic hedgehog signaling (Shh) pathway (AID 1259369); also: nearly all actives have a fitted effect of over 45% in size
Outline: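 3T3Gli1-Luc, conditioned-medium-stimulated, 24hr cpd, 37C/5% CO2; Gli1-driven firefly Luc luminescence after 30min RT with luciferase reagent. Cells plated 4hr before cpd.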

[2] = biological target: Estrogen receptor beta (Homo sapiens) (UniProt Q92731); test: qHTS assay to identify small molecule agonists of the estrogen receptor beta (ER-beta) signaling pathway (AID 1259377; active = well fitted activation curve with a large enough effect in the signal ratio in the repeat runs, not every such curve was filed as active; the % refers to the signal ratio)
Outline: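 Reporter cells (HEK293T, ER-beta-UAS-bla) receive compounds or DMSO after a 6 hr pre-incubation. They then incubate 16 hr at 37C/5% CO2, and fluorescence from LiveBLAzer B/G substrate is measured after 2 hours at room temperature.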

[3] = biological target: Estrogen receptor beta (Homo sapiens) (UniProt Q92731); test: qHTS assay to identify small molecule antagonists of the estrogen receptor beta (ER-beta) signaling pathway (AID 1259378; active = well fitted inhibition curve with a large enough effect in the signal ratio in the repeat runs, not every such curve was filed as active; the % refers to the signal ratio)
Outline: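 Antagonist mode: compounds added to beta-lactamase reporter HEK293T ER-beta-UAS cells stimulated with E2 (1nM final), 16 hr at 37C. LiveBLAzer B/G FRET substrate, 2 hours room temperature, fluorescence read-out.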

[4] = qHTS assay to identify small molecule agonists of the androgen receptor (AR) signaling pathway in the presence of an antagonist - cell viability counter screen (AID 1259379; active = well fitted curve in the direction sought with a large enough effect in the repeat runs; an effect the other way counts as inactive or inconclusive;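 also: MDA-kb2 human breast cancer cells carrying an MMTV luciferase reporter; series mostly up to about 92 µM; nearly all actives have a fitted effect of over 25% in size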)
Outline: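 Cells: MDA-kb2 (MMTV-luc, AR and GR elements), 3,000/well, 5 hr settle. Added: nilutamide 3.0uM final, then compounds (15 conc.). Incubation: 16 hr, 37C, no CO2. Read-out: CellTiter-Fluor, 1 hr, fluorescence.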

[5] = qHTS assay to identify small molecule agonists of the estrogen receptor beta (ER-beta) signaling pathway - cell viability counter screen (AID 1259380; active = well fitted curve in the direction sought with a large enough effect in the repeat runs; an effect the other way counts as inactive or inconclusive; also: nearly all actives have a fitted effect of over 30% in size; also: potency is read from the fitted curve at half-maximal effect)
Outline: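 HEK293T ER-beta-UAS-bla; 2% CS-FBS; 6 hr pre-plate, 16 hr cpd at 37C/5% CO2; LiveBLAzer read first, then CellTiter-Glo 30 min RT, luminescence.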

[6] = qHTS assay to identify small molecule antagonists of the estrogen receptor beta (ER-beta) signaling pathway - cell viability counter screen (AID 1259382; active = well fitted curve in the direction sought with a large enough effect in the repeat runs; an effect the other way counts as inactive or inconclusive;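 also: HEK293T cells carrying ER-beta-UAS-bla reporter stimulated with estradiol; series mostly up to about 92 µM; nearly all actives have a fitted effect of over 55% in size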)
Outline: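 Cells: ER-beta-UAS-bla HEK293T, 2,000/well, 2% CS-FBS, 6 hr settle. Cpd + E2 (1nM final), 16 hr, 37C/5% CO2. Bla FRET substrate 2 hr RT, then CellTiter-Glo 30 min RT, luminescence.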

[7] = biological target: Estrogen receptor (Homo sapiens) (UniProt P03372); test: qHTS assay to identify small molecule agonists of the estrogen receptor alpha (ER-alpha) signaling pathway in the presence of an antagonist (AID 1259383); also: top concentration of the series differs between compounds; nearly all actives have a fitted effect of over 15% in size
Outline: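 VM7Luc4E2, endog. ER-alpha + 4×ERE-luc; charcoal-stripped FBS, phenol red-free, 5 d; 24hr plating; +10.0nM ICI-182,780 (final); cpds 15 conc, 22hr, 37C/5% CO2; ONE-Glo luminescence.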

[8] = qHTS assay to identify small molecule agonists or antagonists of the thyroid stimulating hormone receptor (TSHR) signaling pathway - wild type cell line counter screen (AID 1259384)
Outline: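 Counter screen in untransfected Hek293: compounds (15-point titration, triplicate) plus phosphodiesterase inhibitor Ro20-1724 added after 18 h plating; 30 min RT. Intracellular cAMP via competitive d2/cryptate immunoassay, 1 h incubation.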

[9] = biological target: Thyrotropin receptor (Homo sapiens) (UniProt P16473); test: qHTS assay to identify small molecule antagonists of the thyroid stimulating hormone receptor (TSHR) signaling pathway (AID 1259385); also: nearly all actives have a fitted effect of over 20% in size
Outline: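 Antagonist mode: compound-treated TSHR-expressing HEK293 cells were stimulated with 1.5 ng/mL TSH (final) in presence of Ro20-1724 for 30 min at RT. HTRF cAMP detection after 1 h; each compound tested at 15 concentrations, triplicate.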

[10] = qHTS assay to identify small molecule agonists of the estrogen receptor alpha (ER-alpha) signaling pathway in the presence of an antagonist - cell viability counter screen (AID 1259386; active = well fitted curve in the direction sought with a large enough effect in the repeat runs; an effect the other way counts as inactive or inconclusive;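 also: series mostly up to about 92 µM; cells exposed to compounds for 22 h at 37 °C before the viability read; nearly all actives have a fitted effect of over 30% in size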)
Outline: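 VM7Luc4E2, stripped-serum pre-culture 5 d; 24hr plating; +ICI-182,780 10.0nM final; cpds 15 conc, 22hr, 37C/5% CO2; CellTiter-Fluor added at 21hr, fluorescence 1hr later.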

[11] = biological target: Progesterone receptor (Homo sapiens) (UniProt P06401); test: qHTS assay to identify small molecule agonists of the progesterone receptor (PR) signaling pathway (AID 1346784); also: nearly all actives have a fitted effect of over 30% in size
Outline: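 Reporter assay, GripTite PR-UAS-bla HEK 293T cells: 16 hr exposure to DMSO-dissolved compounds at 37C, 5% CO2, in steroid-depleted (2% charcoal-stripped FBS) medium; beta-lactamase measured by FRET fluorescence.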

[12] = biological target: Progesterone receptor (Homo sapiens) (UniProt P06401); test: qHTS assay to identify small molecule antagonists of the progesterone receptor (PR) signaling pathway (AID 1346795; active = well fitted inhibition curve with a large enough effect in the signal ratio in the repeat runs, not every such curve was filed as active; the % refers to the signal ratio)
Outline: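 Stimulus R5020 at 1 nM final; cells HEK293T PR-UAS-bla; medium with 2% charcoal-stripped FBS; compound exposure 16 hr at 37C, 5% CO2; detection by FRET beta-lactamase substrate, 2 hr, room temperature.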

[13] = qHTS assay to identify small molecule antagonists of the progesterone receptor (PR) signaling pathway - cell viability counter screen (AID 1346798; active = well fitted curve in the direction sought with a large enough effect in the repeat runs; an effect the other way counts as inactive or inconclusive; also: series mostly up to about 92 µM; nearly all actives have a fitted effect of over 50% in size)
Outline: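 In the same plates used for the beta-lactamase readout, cell viability of compound- and R5020-treated PR-UAS-bla HEK293T cells (16 hr, 37C) was assessed by CellTiter-Glo luminescence.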

[14] = qHTS assay to identify small molecule agonists of the progesterone receptor (PR) signaling pathway - cell viability counter screen (AID 1346799); also: nearly all actives have a fitted effect of over 45% in size; also: potency is read from the fitted curve at half-maximal effect
Outline: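 Multiplexed viability read: CellTiter-Glo luminescence, 30 min RT, following LiveBLAzer FRET measurement on PR-UAS-bla HEK293T cells exposed to compounds 16 hr.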

[15] = qHTS assay to identify small molecule antagonists of the TGF-beta/Smad signaling pathway - cell viability counter screen (AID 1346824; active = well fitted curve in the direction sought with a large enough effect in the repeat runs; an effect the other way counts as inactive or inconclusive; also: nearly all actives have a fitted effect of over 50% in size)
Outline: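 Cytotoxicity counter-screen run in the same wells as the beta-lactamase Smad reporter read: CellTiter-Glo luminescence after 30 min at room temperature. HEK 293T SBE-bla cells had 5 hr compound exposure at 37 C with TGF-beta1 (0.25 ng/mL stock).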

[16] = qHTS assay to identify small molecule agonists of the TGF-beta/Smad signaling pathway - cell viability counter screen (AID 1346829; active = well fitted curve in the direction sought with a large enough effect in the repeat runs; an effect the other way counts as inactive or inconclusive; also: top concentration of the series differs between compounds; nearly all actives have a fitted effect of over 45% in size)
Outline: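 Same-well cytotoxicity: CellTiter-Glo added after the 2 hr room-temperature beta-lactamase substrate step, luminescence measured 30 min later; cells had 5 hr of compound at 37 C.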

[17] = qHTS assay to identify small molecule agonists of the TGF-beta/Smad signaling pathway (AID 1346859; active = well fitted activation curve with a large enough effect in the signal ratio in the repeat runs, not every such curve was filed as active; the % refers to the signal ratio; also: series mostly up to about 77 µM)
Outline: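 Screening used HEK 293T SBE-bla cells at 4,000/well. Test agents: 5 hr, 37 C. Detection: FRET substrate, 2 hr RT, then excitation 405 nm with emissions at 460 and 530 nm.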

[18] = biological target: Thyrotropin-releasing hormone receptor (Homo sapiens) (UniProt P34981); test: qHTS assay to identify small molecule agonists of the thyrotropin-releasing hormone receptor (TRHR) signaling pathway (AID 1346891); also: series mostly up to about 58 µM
Outline: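 Readout was intracellular calcium fluorescence in TRHR-Hek293 cells. Cells were incubated 18 h, dye-loaded 2 h at 37 °C, and treated with compound in agonist mode.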

[19] = biological target: Thyrotropin-releasing hormone receptor (Homo sapiens) (UniProt P34981); test: qHTS assay to identify small molecule antagonists of the thyrotropin-releasing hormone receptor (TRHR) signaling pathway (AID 1346877; active = well fitted inhibition curve with a large enough effect in the repeat runs, not every such curve was filed as active; also: series mostly up to about 51 µM)
Outline: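 Intracellular calcium fluorescence, read kinetically every second over 3 min, reports TRH-evoked signalling in HEK293 cells carrying TRHR. Test compounds were added 5 min ahead of a 1 nM TRH challenge.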

[20] = biological target: Androgen receptor (Homo sapiens) (UniProt P10275); test: qHTS assay to identify small molecule agonists of the androgen receptor (AR) signaling pathway in the presence of an antagonist (AID 1259381); also: nearly all actives have a fitted effect of over 15% in size
Outline: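 MDA-kb2 cells, 3,000/well, rested 5hr at 37C/0% CO2 → nilutamide 3.0uM final or buffer → compounds, 15 conc. → 16hr at 37C → ONE-Glo, 30min RT → luminescence.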
% is scaled to controls: 0 for no effect and ±100 for the full control effect.

Thyrotropin-releasing hormone receptor (Homo sapiens), sequence (P34981 whole entry, looked up): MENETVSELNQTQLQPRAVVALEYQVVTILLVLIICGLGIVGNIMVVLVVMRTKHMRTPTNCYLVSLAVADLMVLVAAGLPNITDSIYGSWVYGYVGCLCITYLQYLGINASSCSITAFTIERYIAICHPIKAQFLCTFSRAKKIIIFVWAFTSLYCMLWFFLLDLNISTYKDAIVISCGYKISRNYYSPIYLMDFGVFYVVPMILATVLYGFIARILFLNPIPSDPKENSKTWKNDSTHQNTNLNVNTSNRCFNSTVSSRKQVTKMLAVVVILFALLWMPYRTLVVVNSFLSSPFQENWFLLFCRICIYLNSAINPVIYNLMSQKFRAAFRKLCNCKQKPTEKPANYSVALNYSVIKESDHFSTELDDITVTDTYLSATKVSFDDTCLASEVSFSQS
Thyrotropin receptor (Homo sapiens), sequence (P16473 whole entry, looked up): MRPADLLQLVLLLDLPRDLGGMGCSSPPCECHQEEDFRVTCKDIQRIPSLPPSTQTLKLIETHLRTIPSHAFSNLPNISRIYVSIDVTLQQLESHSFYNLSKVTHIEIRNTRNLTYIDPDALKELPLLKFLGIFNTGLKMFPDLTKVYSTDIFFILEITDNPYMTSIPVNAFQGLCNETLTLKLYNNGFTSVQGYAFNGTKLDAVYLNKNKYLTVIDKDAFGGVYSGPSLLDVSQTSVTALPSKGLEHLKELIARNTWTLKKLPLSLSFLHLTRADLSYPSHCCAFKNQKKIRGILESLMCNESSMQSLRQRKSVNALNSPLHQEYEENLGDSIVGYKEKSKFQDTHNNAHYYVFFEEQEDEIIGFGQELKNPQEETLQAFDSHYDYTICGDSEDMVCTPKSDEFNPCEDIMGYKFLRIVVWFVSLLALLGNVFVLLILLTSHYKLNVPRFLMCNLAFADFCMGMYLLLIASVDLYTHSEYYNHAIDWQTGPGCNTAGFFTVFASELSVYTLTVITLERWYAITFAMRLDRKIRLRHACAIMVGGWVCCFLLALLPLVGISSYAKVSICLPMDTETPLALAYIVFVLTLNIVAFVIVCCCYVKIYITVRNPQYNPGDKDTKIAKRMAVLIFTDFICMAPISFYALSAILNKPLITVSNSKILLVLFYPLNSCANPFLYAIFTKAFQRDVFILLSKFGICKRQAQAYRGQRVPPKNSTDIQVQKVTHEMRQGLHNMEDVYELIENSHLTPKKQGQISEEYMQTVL
Estrogen receptor beta (Homo sapiens), sequence (Q92731 whole entry, looked up): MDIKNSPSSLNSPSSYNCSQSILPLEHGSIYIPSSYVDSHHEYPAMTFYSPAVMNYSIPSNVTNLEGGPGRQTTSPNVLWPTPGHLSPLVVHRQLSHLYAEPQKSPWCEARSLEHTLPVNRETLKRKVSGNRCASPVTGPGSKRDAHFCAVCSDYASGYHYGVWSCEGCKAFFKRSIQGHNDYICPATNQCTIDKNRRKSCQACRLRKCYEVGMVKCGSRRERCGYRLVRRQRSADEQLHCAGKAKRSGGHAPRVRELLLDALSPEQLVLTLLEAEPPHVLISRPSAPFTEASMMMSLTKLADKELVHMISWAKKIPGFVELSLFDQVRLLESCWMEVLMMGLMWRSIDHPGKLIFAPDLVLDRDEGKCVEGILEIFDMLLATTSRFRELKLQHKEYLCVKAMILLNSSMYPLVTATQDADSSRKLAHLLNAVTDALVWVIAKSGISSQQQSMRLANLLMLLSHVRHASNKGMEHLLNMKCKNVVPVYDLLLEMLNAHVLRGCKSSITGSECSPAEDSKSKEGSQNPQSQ
Estrogen receptor (Homo sapiens), sequence (P03372 whole entry, looked up): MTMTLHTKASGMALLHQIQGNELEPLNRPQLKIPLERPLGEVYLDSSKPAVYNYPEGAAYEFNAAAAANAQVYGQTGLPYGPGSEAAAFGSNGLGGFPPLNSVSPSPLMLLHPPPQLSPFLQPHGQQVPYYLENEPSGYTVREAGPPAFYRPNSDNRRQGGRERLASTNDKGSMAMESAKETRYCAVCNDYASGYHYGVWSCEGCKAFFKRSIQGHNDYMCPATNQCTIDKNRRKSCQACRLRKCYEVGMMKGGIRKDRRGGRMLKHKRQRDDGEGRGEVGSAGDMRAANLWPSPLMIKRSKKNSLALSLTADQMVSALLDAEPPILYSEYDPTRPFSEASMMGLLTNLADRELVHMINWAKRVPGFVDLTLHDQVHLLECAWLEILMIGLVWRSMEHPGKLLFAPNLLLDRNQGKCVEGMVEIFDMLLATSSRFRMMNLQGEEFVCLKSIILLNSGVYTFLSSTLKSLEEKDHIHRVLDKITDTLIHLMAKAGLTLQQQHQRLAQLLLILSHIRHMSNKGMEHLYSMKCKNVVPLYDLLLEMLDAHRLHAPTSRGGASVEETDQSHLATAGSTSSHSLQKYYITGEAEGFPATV
Progesterone receptor (Homo sapiens), sequence (P06401 whole entry, looked up): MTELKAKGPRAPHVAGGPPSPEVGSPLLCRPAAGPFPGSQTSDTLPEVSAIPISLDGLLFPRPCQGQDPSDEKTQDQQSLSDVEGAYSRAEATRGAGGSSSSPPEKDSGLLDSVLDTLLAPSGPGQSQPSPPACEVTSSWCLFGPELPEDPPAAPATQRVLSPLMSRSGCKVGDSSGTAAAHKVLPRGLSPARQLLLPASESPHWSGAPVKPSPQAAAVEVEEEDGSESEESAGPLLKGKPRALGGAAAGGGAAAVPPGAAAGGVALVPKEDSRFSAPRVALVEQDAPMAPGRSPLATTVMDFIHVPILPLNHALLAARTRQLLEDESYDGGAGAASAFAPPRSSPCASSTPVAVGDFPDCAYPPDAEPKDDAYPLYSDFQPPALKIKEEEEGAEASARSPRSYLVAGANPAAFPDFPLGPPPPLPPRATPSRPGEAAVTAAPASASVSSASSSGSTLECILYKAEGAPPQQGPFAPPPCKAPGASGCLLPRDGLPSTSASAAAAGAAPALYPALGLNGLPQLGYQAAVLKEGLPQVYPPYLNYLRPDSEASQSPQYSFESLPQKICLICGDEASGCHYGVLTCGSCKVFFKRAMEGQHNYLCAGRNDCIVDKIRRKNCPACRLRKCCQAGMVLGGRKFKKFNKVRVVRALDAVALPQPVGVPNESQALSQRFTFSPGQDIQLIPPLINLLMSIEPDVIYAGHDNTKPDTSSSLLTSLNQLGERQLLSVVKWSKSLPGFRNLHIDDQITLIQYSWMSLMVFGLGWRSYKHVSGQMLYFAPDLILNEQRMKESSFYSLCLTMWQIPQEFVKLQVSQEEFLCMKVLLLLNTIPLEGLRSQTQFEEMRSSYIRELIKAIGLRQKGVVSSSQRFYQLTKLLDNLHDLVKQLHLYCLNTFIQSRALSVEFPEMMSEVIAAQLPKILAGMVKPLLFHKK
Androgen receptor (Homo sapiens), sequence (P10275 whole entry, looked up): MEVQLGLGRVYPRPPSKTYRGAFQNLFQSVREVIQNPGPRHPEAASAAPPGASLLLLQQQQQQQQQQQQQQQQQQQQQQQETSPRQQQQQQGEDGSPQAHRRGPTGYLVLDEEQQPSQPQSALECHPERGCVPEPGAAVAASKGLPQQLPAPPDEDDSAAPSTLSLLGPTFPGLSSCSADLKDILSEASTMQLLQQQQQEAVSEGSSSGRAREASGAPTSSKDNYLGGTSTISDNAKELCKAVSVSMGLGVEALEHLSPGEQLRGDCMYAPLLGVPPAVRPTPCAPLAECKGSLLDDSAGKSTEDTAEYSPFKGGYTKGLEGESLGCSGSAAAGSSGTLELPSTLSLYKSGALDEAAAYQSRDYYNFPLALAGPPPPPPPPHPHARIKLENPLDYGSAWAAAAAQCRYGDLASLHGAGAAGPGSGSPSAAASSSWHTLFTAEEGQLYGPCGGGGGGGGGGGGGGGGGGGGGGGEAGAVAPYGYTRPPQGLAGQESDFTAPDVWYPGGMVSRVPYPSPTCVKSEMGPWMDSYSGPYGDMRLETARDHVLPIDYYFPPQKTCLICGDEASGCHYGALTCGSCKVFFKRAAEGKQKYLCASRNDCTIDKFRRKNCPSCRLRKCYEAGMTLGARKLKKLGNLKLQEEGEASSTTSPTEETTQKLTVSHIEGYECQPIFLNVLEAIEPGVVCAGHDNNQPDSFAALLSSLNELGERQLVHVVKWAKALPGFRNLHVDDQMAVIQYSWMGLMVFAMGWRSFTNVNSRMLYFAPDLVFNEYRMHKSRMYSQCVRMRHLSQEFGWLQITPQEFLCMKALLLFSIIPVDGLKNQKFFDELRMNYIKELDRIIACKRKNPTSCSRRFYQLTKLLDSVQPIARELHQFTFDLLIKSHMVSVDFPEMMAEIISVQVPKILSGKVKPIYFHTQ

CC(CSC(=O)c1ccccc1)C(=O)N1C[C@@H](Sc2ccccc2)C[C@H]1C(=O)O (stereo partly drawn)
inactive: activity change, negative = inhibition [1] 9.12% [at 19 µM] | activation [2] -2.37% [at 19 µM] | activity, negative = inhibition [3] -3.38% [at 19 µM] | activity change, negative = cytotoxicity [4] 1.42% [at 19 µM] | activity change, negative = cytotoxicity [5] 0.0866% [at 19 µM] | activity change, negative = cytotoxicity [6] 5.8% [at 19 µM] | Potency [7] | cAMP activity change [8] 7.8% [at 18.9 µM, active compounds read high] | activity change, negative = inhibition [9] -6.99% [at 19 µM] | activity change, negative = cytotoxicity [10] 3.85% [at 19 µM] | activation [11] -0.419% [at 19 µM] | activity change, negative = inhibition [12] 1.77% [at 18.9 µM] | activity change, negative = cytotoxicity [13] -8.73% [at 18.9 µM] | activity change, negative = cytotoxicity [14] -1.53% [at 19 µM] | viability change, negative = cytotoxic [15] -6.88% [at 15.8 µM] | activity change, negative = cytotoxicity [16] 4% [at 15.8 µM] | activation [17] 0.21% [at 15.8 µM] | activation [18] -0.201% [at 11.8 µM]

NC(N)=NCCC[C@H](N)C(=O)O
inactive: activity change, negative = inhibition [1] 18.9% [at 8.39 µM] | activation [2] -0.985% [at 8.39 µM] | activity, negative = inhibition [3] 14.4% [at 8.39 µM] | activity change, negative = cytotoxicity [4] 2.11% [at 8.39 µM] | activity change, negative = cytotoxicity [5] 6.72% [at 8.39 µM] | activity change, negative = cytotoxicity [6] 6.28% [at 8.39 µM] | activation [7] -0.001% [at 8.39 µM] | cAMP activity change [8] -11% [at 8.39 µM, active compounds read high] | activity change, negative = inhibition [9] -0.191% [at 8.39 µM] | activity change, negative = cytotoxicity [10] 0.856% [at 8.39 µM] | activation [11] -0.127% [at 8.39 µM] | activity change, negative = inhibition [12] 7.3% [at 8.39 µM] | activity change, negative = cytotoxicity [13] -0.687% [at 8.39 µM] | activity change, negative = cytotoxicity [14] -1.33% [at 8.39 µM] | viability change, negative = cytotoxic [15] 7.48% [at 6.97 µM] | activation [17] 2.75% [at 6.97 µM] | activity, negative = inhibition [19] -3.14% [at 4.65 µM] | activation [18] 0.134% [at 5.23 µM]

CCCCCCCCCCCCCCCCOS(=O)(=O)O
inactive: Potency [1] | Potency [2] | Potency [3] | Potency [4] | Potency [20] | Potency [7] | Potency [8] | Potency [10] | Potency [11] | Potency [12] | Potency [15] | outcome [16] | Potency [17]
active: Potency [5] 33.5 µM | Potency [14] 18.8 µM

O=C1CCCCCCCCCCCC(=O)OCCO1
inactive: Potency [1] | Potency [2] | Potency [3] | Potency [4] | Potency [5] | Potency [20] | Potency [6] | Potency [7] | Potency [8] | Potency [10] | Potency [11] | Potency [12] | Potency [15] | outcome [16] | Potency [17] | outcome [19] | Potency [18]

O=C(CS)Nc1ccccc1
inactive: Potency [1] | Potency [2] | Potency [3] | Potency [4] | Potency [5] | Potency [6] | Potency [7] | Potency [8] | Potency [9] | Potency [10] | Potency [11] | Potency [12] | Potency [13] | Potency [14] | Potency [15] | outcome [16] | Potency [17] | outcome [19] | Potency [18]

Cc1ncc(CO)c(C=O)c1O
inactive: Potency [1] | Potency [2] | Potency [3] | Potency [4] | Potency [5] | Potency [6] | Potency [7] | Potency [8] | Potency [9] | Potency [10] | Potency [11] | Potency [12] | Potency [13] | Potency [14] | Potency [15] | outcome [16] | Potency [17] | Potency [18]

O=[N+]([O-])c1ccc2[nH]ncc2c1
inactive: Potency [1] | Potency [2] | Potency [3] | Potency [4] | Potency [5] | Potency [6] | Potency [7] | Potency [8] | Potency [9] | Potency [10] | Potency [11] | Potency [13] | Potency [14] | Potency [15] | outcome [16] | Potency [17] | outcome [19] | Potency [18]
